Measured values as given in the supplement of paper PMC10849652.
Of roughly 8,800 targets only a part is listed; those with a hit were picked by preference. About 0.5% of all pairs of compound and target were hits. A number with no mark means an inactive call.

Key:
Assay in all cases: log2 fold change, soluble protein after heating vs DMSO (PISA); higher = thermal stabilisation; K562 lysate, 10 uM; active = over 0.2 and 3.5 SD of the protein, either way, in both replicates (recomputed)
lapatinib = compound: CS(=O)(=O)CCNCc1ccc(-c2ccc3ncnc(Nc4ccc(OCc5cccc(F)c5)c(Cl)c4)c3c2)o1 [lapatinib]
Method in brief: (§1)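 A 30 min treatment with 10 μM compound was applied to crude K562 extract at 1 mg/mL protein in PBS pH 7.4 with 1 mM MgCl2. Heating for 3 min spanned 48°C-58°C, after which aliquots were pooled, adjusted to 0.5% NP-40 at 4°C and spun at 21,000xg for 90 min. TMTpro 16plex LC-MS/MS of the supernatant, with channel sums equalised, gave values recorded as log-two fold change in thermal stability against solvent controls, from duplicates.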

pictilisib = compound: CS(=O)(=O)N1CCN(Cc2cc3nc(-c4cccc5[nH]ncc45)nc(N4CCOCC4)c3s2)CC1 [pictilisib]
Method in brief: as §1

crizotinib = compound: C[C@@H](Oc1cc(-c2cnn(C3CCNCC3)c2)cnc1N)c1c(Cl)ccc(F)c1Cl [crizotinib]
Method in brief: as §1

[1] = compound: C[C@H](C1=CC=C(C=C1)C(=O)NC2=C3C=CNC3=NC=C2)N
Method in brief: as §1

duvelisib = compound: C[C@H](Nc1ncnc2nc[nH]c12)c1cc2cccc(Cl)c2c(=O)n1-c1ccccc1 [duvelisib]
Method in brief: as §1

gandotinib = compound: Cc1cc(Nc2cc(CN3CCOCC3)c3nc(C)c(Cc4ccc(Cl)cc4F)n3n2)n[nH]1 [gandotinib]
Method in brief: as §1

tozasertib = compound: Cc1cc(Nc2cc(N3CCN(C)CC3)nc(Sc3ccc(NC(=O)C4CC4)cc3)n2)n[nH]1 [tozasertib]
Method in brief: as §1

doramapimod = compound: Cc1ccc(-n2nc(C(C)(C)C)cc2NC(=O)Nc2ccc(OCCN3CCOCC3)c3ccccc23)cc1 [doramapimod]
Method in brief: as §1

bafetinib = compound: Cc1ccc(NC(=O)c2ccc(CN3CC[C@H](N(C)C)C3)c(C(F)(F)F)c2)cc1Nc1nccc(-c2cncnc2)n1 [bafetinib]
Method in brief: as §1

[2] = compound: Cc1cccc(CC(=O)N2CCc3c2ccc(-c2cn(C)c4ncnc(N)c24)c3F)n1
Method in brief: as §1

nilotinib = compound: Cc1cn(-c2cc(NC(=O)c3ccc(C)c(Nc4nccc(-c5cccnc5)n4)c3)cc(C(F)(F)F)c2)cn1 [nilotinib]
Method in brief: as §1

[3] = compound: Cc1nc(Nc2n[nH]c3c2CN(C(=O)N[C@H](CN(C)C)c2ccccc2)C3(C)C)c2sccc2n1
Method in brief: as §1

dasatinib = compound: Cc1nc(Nc2ncc(C(=O)Nc3c(C)cccc3Cl)s2)cc(N2CCN(CCO)CC2)n1 [dasatinib]
Method in brief: as §1

[4] = compound: Cc1ncc(-c2ccnc(Nc3ccc(S(C)(=O)=O)cc3)n2)n1C(C)C
Method in brief: as §1

[5] = compound: Cn1cc(-c2ccc3c(c2)CCN3C(=O)Cc2cccc(C(F)(F)F)c2)c2c(N)ncnc21
Method in brief: as §1

quisinostat = compound: Cn1cc(CNCC2CCN(c3ncc(C(=O)NO)cn3)CC2)c2ccccc21 [quisinostat]
Method in brief: as §1

tipifarnib = compound: Cn1cncc1[C@@](N)(c1ccc(Cl)cc1)c1ccc2c(c1)c(-c1cccc(Cl)c1)cc(=O)n2C [tipifarnib]
Method in brief: as §1

[6] = compound: NC(=O)Nc1cc(-c2cccc(F)c2)sc1C(=O)N[C@H]1CCCNC1
Method in brief: as §1

[7] = compound: NC(=O)c1cnc(N[C@@H]2CCCC[C@@H]2N)nc1Nc1cccc(-n2nccn2)c1
Method in brief: as §1

[8] = compound: NC1(c2ccc(-c3nc4ccn5c(=O)[nH]nc5c4cc3-c3ccccc3)cc2)CCC1
Method in brief: as §1

Chain of UniProt P09622 (P09622 whole entry, looked up): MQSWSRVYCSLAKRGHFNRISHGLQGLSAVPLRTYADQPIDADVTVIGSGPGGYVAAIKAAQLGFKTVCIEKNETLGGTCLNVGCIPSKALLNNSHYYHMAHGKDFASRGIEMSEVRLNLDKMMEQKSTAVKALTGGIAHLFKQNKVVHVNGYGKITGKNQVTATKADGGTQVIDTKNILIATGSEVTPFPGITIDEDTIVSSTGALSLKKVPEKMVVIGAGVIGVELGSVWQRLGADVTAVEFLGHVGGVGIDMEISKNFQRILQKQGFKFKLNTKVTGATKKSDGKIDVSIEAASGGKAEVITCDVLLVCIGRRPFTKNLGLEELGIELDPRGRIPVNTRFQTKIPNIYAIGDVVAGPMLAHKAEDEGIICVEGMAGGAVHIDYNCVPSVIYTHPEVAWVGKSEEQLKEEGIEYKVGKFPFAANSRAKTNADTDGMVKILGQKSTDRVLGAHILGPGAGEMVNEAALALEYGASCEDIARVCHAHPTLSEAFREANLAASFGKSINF
Chain of UniProt Q92564 (Q92564 whole entry, looked up): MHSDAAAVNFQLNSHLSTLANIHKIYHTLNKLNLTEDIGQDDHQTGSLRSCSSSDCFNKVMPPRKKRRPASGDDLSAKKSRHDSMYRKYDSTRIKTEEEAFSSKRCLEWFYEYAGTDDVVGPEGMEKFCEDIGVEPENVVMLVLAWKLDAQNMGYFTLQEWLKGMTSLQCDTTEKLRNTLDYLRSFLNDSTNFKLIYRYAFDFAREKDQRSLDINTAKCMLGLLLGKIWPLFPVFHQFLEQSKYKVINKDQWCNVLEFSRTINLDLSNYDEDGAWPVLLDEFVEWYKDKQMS
Chain of UniProt O75208 (O75208 whole entry, looked up): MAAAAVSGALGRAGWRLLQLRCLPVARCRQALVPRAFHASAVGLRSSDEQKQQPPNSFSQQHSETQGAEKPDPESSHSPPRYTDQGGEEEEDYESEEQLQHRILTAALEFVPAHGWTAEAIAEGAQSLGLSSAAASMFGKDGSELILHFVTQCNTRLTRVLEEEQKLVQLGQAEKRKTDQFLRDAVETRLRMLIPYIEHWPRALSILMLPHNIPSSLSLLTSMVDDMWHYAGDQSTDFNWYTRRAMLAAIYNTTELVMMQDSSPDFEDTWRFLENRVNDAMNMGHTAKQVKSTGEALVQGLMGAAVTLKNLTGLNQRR
Chain of UniProt O75911 (O75911 whole entry, looked up): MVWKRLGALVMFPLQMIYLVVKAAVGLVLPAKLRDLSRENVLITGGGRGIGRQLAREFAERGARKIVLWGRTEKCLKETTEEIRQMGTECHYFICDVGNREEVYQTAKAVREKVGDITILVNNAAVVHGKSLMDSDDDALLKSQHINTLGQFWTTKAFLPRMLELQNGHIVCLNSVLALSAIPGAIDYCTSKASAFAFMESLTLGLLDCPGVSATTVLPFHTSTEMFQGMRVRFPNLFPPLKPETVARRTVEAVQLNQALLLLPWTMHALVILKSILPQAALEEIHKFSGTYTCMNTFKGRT
Chain of UniProt Q07973 (Q07973 whole entry, looked up): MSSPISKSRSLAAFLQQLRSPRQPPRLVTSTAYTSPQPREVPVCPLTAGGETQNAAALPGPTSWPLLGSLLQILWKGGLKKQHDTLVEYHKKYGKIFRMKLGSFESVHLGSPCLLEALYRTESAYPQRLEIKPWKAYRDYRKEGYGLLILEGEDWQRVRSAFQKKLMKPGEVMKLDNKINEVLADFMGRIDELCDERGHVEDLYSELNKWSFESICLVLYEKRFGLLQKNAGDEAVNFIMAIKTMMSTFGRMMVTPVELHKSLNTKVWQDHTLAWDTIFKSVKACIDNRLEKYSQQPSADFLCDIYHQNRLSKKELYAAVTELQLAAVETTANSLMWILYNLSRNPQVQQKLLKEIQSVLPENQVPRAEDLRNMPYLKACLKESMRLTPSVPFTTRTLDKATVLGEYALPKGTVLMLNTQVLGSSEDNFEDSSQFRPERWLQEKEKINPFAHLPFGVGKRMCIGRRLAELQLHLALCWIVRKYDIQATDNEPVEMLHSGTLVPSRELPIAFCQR
Chain of UniProt Q9BY43 (Q9BY43 whole entry, looked up): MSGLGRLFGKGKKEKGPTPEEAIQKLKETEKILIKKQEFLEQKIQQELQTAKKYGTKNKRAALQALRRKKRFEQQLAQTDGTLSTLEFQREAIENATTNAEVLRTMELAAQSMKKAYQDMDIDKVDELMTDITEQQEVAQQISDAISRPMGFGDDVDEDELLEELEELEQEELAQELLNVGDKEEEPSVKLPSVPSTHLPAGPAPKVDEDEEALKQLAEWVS
Chain of UniProt Q7Z401 (Q7Z401 whole entry, looked up): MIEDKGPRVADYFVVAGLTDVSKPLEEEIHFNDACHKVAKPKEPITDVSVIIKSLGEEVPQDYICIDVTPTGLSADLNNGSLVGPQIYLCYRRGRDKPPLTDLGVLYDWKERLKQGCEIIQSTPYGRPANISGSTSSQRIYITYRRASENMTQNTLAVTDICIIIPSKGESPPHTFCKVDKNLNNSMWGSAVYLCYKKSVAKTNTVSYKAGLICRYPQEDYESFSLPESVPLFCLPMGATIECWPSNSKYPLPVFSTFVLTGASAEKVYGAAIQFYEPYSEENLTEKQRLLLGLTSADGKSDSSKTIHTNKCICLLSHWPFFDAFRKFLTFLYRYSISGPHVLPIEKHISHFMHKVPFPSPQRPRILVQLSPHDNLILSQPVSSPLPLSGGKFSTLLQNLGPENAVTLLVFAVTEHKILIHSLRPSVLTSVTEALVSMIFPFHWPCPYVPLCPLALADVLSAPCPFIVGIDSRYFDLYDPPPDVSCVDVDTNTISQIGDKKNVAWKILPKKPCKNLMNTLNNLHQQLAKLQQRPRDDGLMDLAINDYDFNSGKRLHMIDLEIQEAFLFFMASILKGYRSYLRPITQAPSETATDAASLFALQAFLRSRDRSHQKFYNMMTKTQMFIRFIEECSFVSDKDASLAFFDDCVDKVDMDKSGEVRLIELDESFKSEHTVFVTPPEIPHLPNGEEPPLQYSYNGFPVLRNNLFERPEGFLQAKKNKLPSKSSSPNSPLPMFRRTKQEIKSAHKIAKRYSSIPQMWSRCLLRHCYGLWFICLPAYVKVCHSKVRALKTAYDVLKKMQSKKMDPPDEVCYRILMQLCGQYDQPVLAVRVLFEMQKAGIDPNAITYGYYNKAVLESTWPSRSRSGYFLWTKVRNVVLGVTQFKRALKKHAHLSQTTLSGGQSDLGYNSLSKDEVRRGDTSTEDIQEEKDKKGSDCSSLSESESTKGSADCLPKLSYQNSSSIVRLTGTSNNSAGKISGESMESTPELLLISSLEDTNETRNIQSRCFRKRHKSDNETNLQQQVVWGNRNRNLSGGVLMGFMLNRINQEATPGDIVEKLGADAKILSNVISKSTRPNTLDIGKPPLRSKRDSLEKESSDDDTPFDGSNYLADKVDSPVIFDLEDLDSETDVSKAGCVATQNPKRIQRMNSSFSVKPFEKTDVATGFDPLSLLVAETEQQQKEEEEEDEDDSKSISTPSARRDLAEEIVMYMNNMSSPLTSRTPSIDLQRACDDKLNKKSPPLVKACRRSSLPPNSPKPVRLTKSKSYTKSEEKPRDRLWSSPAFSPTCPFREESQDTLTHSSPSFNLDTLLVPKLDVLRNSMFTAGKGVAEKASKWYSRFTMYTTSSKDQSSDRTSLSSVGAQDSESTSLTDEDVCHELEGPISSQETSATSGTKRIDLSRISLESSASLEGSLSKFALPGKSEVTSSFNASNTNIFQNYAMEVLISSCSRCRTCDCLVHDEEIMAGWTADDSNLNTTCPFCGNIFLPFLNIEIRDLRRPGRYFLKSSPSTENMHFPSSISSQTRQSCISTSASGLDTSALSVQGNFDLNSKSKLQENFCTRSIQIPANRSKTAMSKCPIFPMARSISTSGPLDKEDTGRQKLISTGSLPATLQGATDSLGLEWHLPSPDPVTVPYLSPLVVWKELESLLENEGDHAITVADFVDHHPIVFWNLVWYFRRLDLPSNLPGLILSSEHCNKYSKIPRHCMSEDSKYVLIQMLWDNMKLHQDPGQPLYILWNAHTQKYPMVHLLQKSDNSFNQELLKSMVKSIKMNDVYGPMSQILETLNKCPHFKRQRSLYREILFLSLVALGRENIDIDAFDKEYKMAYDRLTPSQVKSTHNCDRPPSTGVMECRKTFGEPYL
Chain of UniProt P50570 (P50570 whole entry, looked up): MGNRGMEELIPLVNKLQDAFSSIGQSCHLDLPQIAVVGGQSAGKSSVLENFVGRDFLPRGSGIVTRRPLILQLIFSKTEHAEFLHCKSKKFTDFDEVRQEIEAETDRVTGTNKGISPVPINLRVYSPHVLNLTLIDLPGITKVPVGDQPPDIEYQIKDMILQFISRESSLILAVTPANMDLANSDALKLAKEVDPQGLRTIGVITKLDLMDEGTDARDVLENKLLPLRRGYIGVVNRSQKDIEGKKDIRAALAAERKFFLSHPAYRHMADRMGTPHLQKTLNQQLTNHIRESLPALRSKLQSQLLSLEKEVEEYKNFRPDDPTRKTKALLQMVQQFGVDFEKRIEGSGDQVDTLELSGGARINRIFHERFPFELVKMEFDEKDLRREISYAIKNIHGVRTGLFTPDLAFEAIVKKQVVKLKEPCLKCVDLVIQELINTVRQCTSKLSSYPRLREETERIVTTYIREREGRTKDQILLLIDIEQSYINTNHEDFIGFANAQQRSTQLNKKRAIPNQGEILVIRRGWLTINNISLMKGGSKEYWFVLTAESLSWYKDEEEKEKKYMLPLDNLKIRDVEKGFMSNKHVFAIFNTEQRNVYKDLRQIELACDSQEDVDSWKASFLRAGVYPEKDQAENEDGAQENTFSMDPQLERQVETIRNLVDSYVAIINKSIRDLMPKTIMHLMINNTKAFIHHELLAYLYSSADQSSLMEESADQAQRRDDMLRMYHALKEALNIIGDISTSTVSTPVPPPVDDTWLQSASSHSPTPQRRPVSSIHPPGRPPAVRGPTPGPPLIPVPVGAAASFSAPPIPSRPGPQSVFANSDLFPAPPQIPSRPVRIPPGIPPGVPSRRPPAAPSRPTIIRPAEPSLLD

Target | log2 fold change (lapatinib) | log2 fold change (pictilisib) | log2 fold change (crizotinib) | log2 fold change [1] | log2 fold change (duvelisib) | log2 fold change (gandotinib) | log2 fold change (tozasertib) | log2 fold change (doramapimod) | log2 fold change (bafetinib) | log2 fold change [2] | log2 fold change (nilotinib) | log2 fold change [3] | log2 fold change (dasatinib) | log2 fold change [4] | log2 fold change [5] | log2 fold change (quisinostat) | log2 fold change (tipifarnib) | log2 fold change [6] | log2 fold change [7] | log2 fold change [8]
DNM2 (UniProt P50570) | -0.003 | 0.022 | -0.013 | 0.021 | -0.007 | -0.076 | 0.001 | 0.033 | -0.011 | 0.035 | 0 | -0.015 | -0.045 | -0.016 | 0.028 | 0.016 | 0.011 | 0.034 | 0.037 | 0.009
DCUN1D4 isoform 3 (UniProt Q92564) | 0.072 | 0.046 | -0.02 | 0.001 | 0.02 | -0.104 | -0.009 | 0.004 | -0.003 | -0.039 | 0.023 | -0.007 | -0.062 | -0.009 | -0.046 | 0.066 | 0.017 | -0.019 | -0.036 | -0.043
DENND4A isoform 2 (UniProt Q7Z401) | -0.034 | 0.001 | -0.038 | -0.206 | -0.067 | 0.045 | -0.027 | -0.009 | -0.064 | 0.203 | -0.02 | -0.002 | -0.008 | 0.023 | 0.008 | -0.083 | -0.017 | 0.058 | 0.042 | 0.008
DHRS3 (UniProt O75911) | 0.02 | -0.051 | -0.024 | -0.044 | -0.025 | 0.059 | -0.043 | 0.035 | -0.032 | 0.011 | 0.007 | 0.005 | 0.23 (active) | -0.028 | 0.024 | -0.031 | 0.06 | 0.019 | -0.078 | -0.044
CHMP4A isoform 2 (UniProt Q9BY43) | 0.009 | 0.022 | -0.047 | -0.227 (active) | -0.001 | 0.182 | -0.01 | 0.054 | -0.036 | 0.18 | -0.026 | -0.021 | 0.039 | 0 | -0.011 | -0.145 | 0.017 | -0.029 | -0.02 | -0.009
DLD (UniProt P09622) | -0.003 | 0.009 | -0.001 | -0.067 | -0.012 | 0.047 | -0.016 | -0.001 | 0.005 | 0.012 | 0.02 | 0.001 | 0.003 | 0.011 | -0.022 | -0.014 | 0.003 | -0.015 | -0.009 | 0.005
CYP24A1 (UniProt Q07973) | -0.099 | 0.015 | -0.289 | -0.462 (active) | 0.077 | 0.235 | -0.02 | 0.006 | -0.209 | 0.325 | 0.036 | -0.029 | -0.049 | 0.015 | 0.008 | -0.33 | -0.018 | 0.04 | 0.068 | -0.161
COQ9 (UniProt O75208) | -0.033 | -0.021 | 0.014 | 0.055 | -0.052 | -0.12 | 0.02 | -0.055 | 0.032 | 0.019 | 0.021 | 0.03 | -0.021 | 0 | -0.007 | 0.036 | -0.016 | 0 | 0.002 | -0.018
